The results in this text go back to PubChem BioAssay.

Results filed as inconclusive are left out. Active and inactive are the calls of the source.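 Rule for the calls, unless noted: active = compounds lowering colon cancer cell viability after pretreatment blocking the GSK3B kinase; inactive = the rest.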

A short description of test [1]: Wnt pathway potentiators raising nuclear beta-catenin – imaging, WNT3A-conditioned medium, mouse C2C12, NPC library, primary screen (AID 1117326; in the data active = nuclear beta-catenin stimulation mostly above about 4.2%, no sharp cut-off; inactive = mostly below about 10%; note: reference of the scale not given here). Particulars: stronger effect = higher value.
A short description of test [2]: stimulators of insulin release from INS-1E, primary screen, cell-based, 5 mM glucose, NPC library (AID 1117329;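 active = compound raises insulin release from rat beta cells at 5 mM glucose, no numeric limit stated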; note: reference of the scale not given here). Particulars: rat INS-1E insulin secretion, at 10 µM, stronger effect = higher value.
A short description of test [3]: growth inhibition of GSK3B-pretreated HCT116 cells – cell-based, CellTiter-Glo, 0.2 to 20 µM (AID 1117336). Particulars: HCT116 viability after GSK3B inhibitor, at 20 µM, stronger effect = higher value. (In ATP-based viability assays light output follows the ATP content of the culture.)
The nature of test [4]: inhibition of endothelial tube formation, primary screen, imaging, VEGF stimulated, CD31 staining, tube area, NPC library (AID 1117340;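 active = compound that reduces growth-factor-driven endothelial tube area in a mixed cell culture, no cutoff stated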). Particulars: VEGF-stimulated ADSC/ECFC co-culture, at 10 µM, stronger effect = higher value.
The nature of test [5]: GLP1 release stimulators, primary, NCI-H716, NPC library (AID 1117341;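 active = compound raises GLP1 secretion from the human gut endocrine cells, with no numeric limit stated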; note: reference of the scale not given here). Particulars: NCI-H716 cells, at 10 µM, stronger effect = higher value.
Test [6] can be described thus: HCT116 colon cancer cell growth inhibition, primary screen, CellTiter-Glo luminescence, NPC library (AID 1117342;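 active = compounds that lower survival of HCT116 colon cancer cells in the luminescence readout, no numeric limit stated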). Particulars: at 20 µM (top of the series).
The nature of test [7]: reduced SW480 viability measured with CellTiter-Glo, NPC library, primary (AID 1117343;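 active = compounds that lower viability of the colon cancer cells in the luminescence readout, with no numeric limit stated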). Particulars: CellTiter-Glo luminescence; at 20 µM (top of the series) unless noted.
Test [8] in a line: NPC library primary testing for decreased DLD-1 cell viability via CellTiter-Glo (AID 1117346;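 active = compounds that lower survival of DLD-1 colon cancer cells in the luminescence readout, no cutoff given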). Particulars: DLD-1 viability, CellTiter-Glo luminescence; at 20 µM (top of the series).
The target in test [9] is NAD(+) hydrolase SARM1 (Homo sapiens) (UniProt Q6SZW1). Put plainly: blocking NAD cleavage by SARM1 SAM-TIR – cell lysate, NAD-Glo luminescence (AID 1508614;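 active = compound whose remaining NAD level is above about 45 nM, limit read from the data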;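 note: higher remaining NAD means stronger inhibition of SARM1 NADase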). Particulars: SAM-TIR HEK293T lysate NADase, at 1 µM, stronger effect = higher value.
Chain of NAD(+) hydrolase SARM1 (Homo sapiens) (Q6SZW1 whole entry, looked up): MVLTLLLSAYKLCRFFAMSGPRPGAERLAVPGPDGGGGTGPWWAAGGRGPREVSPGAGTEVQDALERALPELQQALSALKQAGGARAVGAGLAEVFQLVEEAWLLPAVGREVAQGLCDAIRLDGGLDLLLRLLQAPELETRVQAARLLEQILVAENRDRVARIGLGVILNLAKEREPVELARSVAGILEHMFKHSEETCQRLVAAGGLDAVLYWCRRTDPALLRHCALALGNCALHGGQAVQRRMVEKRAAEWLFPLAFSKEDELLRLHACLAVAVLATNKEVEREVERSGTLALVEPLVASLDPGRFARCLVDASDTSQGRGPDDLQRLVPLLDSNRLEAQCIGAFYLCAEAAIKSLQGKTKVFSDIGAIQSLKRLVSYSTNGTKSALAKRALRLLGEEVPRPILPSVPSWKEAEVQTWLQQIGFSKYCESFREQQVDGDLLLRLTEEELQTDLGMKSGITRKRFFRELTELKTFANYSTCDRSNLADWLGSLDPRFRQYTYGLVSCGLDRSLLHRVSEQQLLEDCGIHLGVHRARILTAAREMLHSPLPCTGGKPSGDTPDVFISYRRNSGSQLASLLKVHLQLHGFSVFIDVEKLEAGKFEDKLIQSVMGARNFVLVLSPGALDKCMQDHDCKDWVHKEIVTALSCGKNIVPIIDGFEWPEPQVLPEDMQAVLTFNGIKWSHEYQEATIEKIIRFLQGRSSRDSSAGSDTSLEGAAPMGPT
Test [10] is described as follows: MELAS cybrid and Rieske KO viability enhancers – cell-based, MELAS cybrids, Rieske KO mouse fibroblasts, CellTiter-Glo, primary screen (AID 1508586;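 active = mean z-score across replicates of 1.96 or higher in either the MELAS or the Rieske mutant cell line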;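 note: z relative to plate mean and SD of compound and empty wells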). Particulars: low glucose.
Test [11] deals with ATP-dependent translocase ABCB1 (Homo sapiens) (UniProt P08183). Put plainly: P-glycoprotein substrate transport blockade – cell-based (AID 377; in the data active = fluorescence slope change above about 50%). Particulars: MDR1-expressing cells, fluorescent substrate accumulation slope; stronger effect = higher value; concentration not given here.
Chain of ATP-dependent translocase ABCB1 (Homo sapiens) (P08183 whole entry, looked up): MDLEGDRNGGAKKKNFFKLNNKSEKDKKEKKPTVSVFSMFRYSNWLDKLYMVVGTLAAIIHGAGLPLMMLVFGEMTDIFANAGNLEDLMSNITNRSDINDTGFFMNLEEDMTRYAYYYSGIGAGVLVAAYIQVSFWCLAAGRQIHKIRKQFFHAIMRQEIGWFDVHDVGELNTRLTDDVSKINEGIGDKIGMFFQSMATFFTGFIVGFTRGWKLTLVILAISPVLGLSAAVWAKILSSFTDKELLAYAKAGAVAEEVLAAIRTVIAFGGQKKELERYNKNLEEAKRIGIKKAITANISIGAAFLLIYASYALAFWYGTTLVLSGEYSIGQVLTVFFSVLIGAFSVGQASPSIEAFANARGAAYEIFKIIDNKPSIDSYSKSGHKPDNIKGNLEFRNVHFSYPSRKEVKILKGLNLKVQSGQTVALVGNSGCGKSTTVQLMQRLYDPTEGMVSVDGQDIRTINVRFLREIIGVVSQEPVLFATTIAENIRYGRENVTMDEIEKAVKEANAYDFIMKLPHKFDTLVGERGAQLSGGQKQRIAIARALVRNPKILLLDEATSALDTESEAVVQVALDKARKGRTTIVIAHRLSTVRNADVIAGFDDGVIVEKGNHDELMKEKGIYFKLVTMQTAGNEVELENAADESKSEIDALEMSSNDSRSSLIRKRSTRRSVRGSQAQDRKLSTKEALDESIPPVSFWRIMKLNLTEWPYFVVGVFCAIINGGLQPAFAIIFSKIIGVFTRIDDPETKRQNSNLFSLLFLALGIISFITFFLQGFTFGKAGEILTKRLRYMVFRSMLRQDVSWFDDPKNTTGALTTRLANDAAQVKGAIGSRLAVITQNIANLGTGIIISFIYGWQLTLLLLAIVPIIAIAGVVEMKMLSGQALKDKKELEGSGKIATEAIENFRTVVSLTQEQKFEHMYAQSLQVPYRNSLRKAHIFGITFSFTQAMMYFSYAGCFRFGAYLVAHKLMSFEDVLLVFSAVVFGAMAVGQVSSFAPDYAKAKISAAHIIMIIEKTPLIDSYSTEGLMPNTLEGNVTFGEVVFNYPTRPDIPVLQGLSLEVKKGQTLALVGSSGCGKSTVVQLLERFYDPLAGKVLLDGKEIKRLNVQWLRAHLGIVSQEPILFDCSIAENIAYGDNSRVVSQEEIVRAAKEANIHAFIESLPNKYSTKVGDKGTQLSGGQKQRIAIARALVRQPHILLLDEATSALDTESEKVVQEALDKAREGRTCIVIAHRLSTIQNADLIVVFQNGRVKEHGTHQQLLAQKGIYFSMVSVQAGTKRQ
The mark [12] stands for this setting: MELAS cybrid survival, CellTiter-Glo 48 h, stronger effect = higher value.
The mark [13] stands for this setting: Rieske KO mouse fibroblast survival, CellTiter-Glo 72 h.

With `CCCCC(CC)COC(=O)c1ccccc1O` (stereo not drawn), the nuclear beta-catenin stimulation in test [1] (at 10 µM) was -0.1% (inactive); in test [1] (stimulation, at 2 µM), -0.3%. For the same compound, the insulin secretion stimulation in test [2] was -2% (inactive). Moreover, the viability decrease in test [3] was 9.8% (inactive). Further, the tube area decrease in [4] is -7.3% (inactive). In addition, the GLP1 secretion stimulation in test [5] is 1.9% (inactive). Besides, the inhibition of viability in test [6] is 2.2% (inactive). Moreover, the results for the viability decrease (inhibition) in [7] and in [8] were 50.1% (active) and 14.3% (inactive), respectively. For the same compound, the remaining NAD in test [9] is 10 nM (inactive).

As to `CO/N=C(\C(=O)N[C@@H]1C(=O)N2C(C(=O)O)=C(CSc3nc(=O)c(O)nn3C)CS[C@H]12)c1csc(N)n1`, the nuclear beta-catenin stimulation is -1.8% (inactive) in test [1] (at 10 µM) and -0.3% in [1] (stimulation, at 2 µM). In addition, in [2], the insulin secretion stimulation is 0% (inactive). Moreover, the viability decrease in [3] was -26.6% (inactive). Besides, in [4], the tube area decrease is -1.5% (inactive). In addition, the GLP1 secretion stimulation in test [5] was -1.7% (inactive). In addition, the inhibition of viability in test [6] was -9.17% (inactive). Further, the viability decrease (inhibition) in test [7] was 8.2% (inactive); in test [8] it was -15.1% (inactive). In [9], the remaining NAD is 10 nM (inactive).

For the compound `CN(C)CCOC1=Cc2ccccc2Sc2ccc(Cl)cc21`, the nuclear beta-catenin stimulation in test [1] (at 10 µM) was 31.6% (inactive); in [1] (stimulation, at 2 µM) it was -1%. In addition, the insulin secretion stimulation in [2] is 14.5% (inactive). Also, the viability decrease in test [3] was 99.3% (active). In addition, the tube area decrease in test [4] was 89.3% (active). Further, the GLP1 secretion stimulation in [5] is -2.6% (inactive). The inhibition of viability in [6] is 99% (active). Also, the viability decrease (inhibition) in [7] was 102% (active); in [8], 97.6% (active). For the same compound, the z-score in test [10] (setting [12]) is 0.153 (inactive); in test [10] (setting [13]), 0.114.

`CCOc1ccccc1OCC1CNCCO1` (stereo not drawn): the fluorescence slope change in test [11] was 51.5% (active). For the same compound, the nuclear beta-catenin stimulation in test [1] (at 10 µM) was 0.4% (inactive); in test [1] (stimulation, at 2 µM), -0.3%. In [2], the insulin secretion stimulation was 1.75% (inactive). In test [3], the viability decrease was 1.7% (inactive). Besides, the tube area decrease in test [4] was -7% (inactive). Further, the GLP1 secretion stimulation in test [5] is -0.1% (inactive). The inhibition of viability in test [6] was 32.4% (inactive). In addition, the viability decrease (inhibition) in test [7] was -7.1% (inactive); in [8] it was -5.4% (inactive). For the same compound, the z-score is 0.538 (inactive) in test [10] (setting [12]) and -0.146 in test [10] (setting [13]).

In the case of `C#C[C@]1(O)CC[C@H]2[C@@H]3CCc4cc(OC5CCCC5)ccc4[C@H]3CC[C@@]21C`, the nuclear beta-catenin stimulation in test [1] (at 10 µM) was 54.3% (active); in test [1] (stimulation, at 2 µM) it was 0.5%. The insulin secretion stimulation in test [2] was 0.3% (inactive). The viability decrease in test [3] is 102% (active). In [4], the tube area decrease is 46.9% (active). Moreover, the GLP1 secretion stimulation in [5] was 32.5% (active). Besides, in test [6], the inhibition of viability is 101% (active). Further, the viability decrease (inhibition) in [7] is 145% (active); in test [8], 105% (active). Also, the remaining NAD in test [9] was 10 nM (inactive).

Turning to `C[N+](C)(C)CC(O)CC(=O)[O-]` (stereo not drawn), the nuclear beta-catenin stimulation was 6.3% (inactive) in test [1] (at 10 µM) and 2.6% in test [1] (stimulation, at 2 µM). Further, the insulin secretion stimulation in test [2] was 3.9% (inactive). Also, in test [3], the viability decrease is 17.4% (inactive). Moreover, in test [4], the tube area decrease is 0.3% (inactive). In addition, the GLP1 secretion stimulation in [5] was -1.8% (inactive). Also, the inhibition of viability in test [6] was -0.3% (inactive). In addition, the viability decrease (inhibition) is -12.1% (inactive) in [7] and 1.7% (inactive) in test [8]. Moreover, in test [9], the remaining NAD was 10 nM (inactive).

Regarding `O=C1NCCN1CCN1CCC(c2cn(-c3ccc(F)cc3)c3ccc(Cl)cc23)CC1`, the nuclear beta-catenin stimulation was 5.7% (inactive) in test [1] (at 10 µM) and 0.1% in test [1] (stimulation, at 2 µM). In test [2], the insulin secretion stimulation is 5.2% (inactive). The viability decrease in test [3] was 99.9% (active). Further, in [4], the tube area decrease is 100% (active). Moreover, in [5], the GLP1 secretion stimulation was -1.3% (inactive). In test [6], the inhibition of viability is 100% (active). The viability decrease (inhibition) in [7] was 103% (active); in test [8], 102% (active). Besides, the z-score in [10] (setting [12]) was -0.903 (inactive); in test [10] (setting [13]), 0.239.

As for `NC(=O)N[C@@H](CCC(=O)O)C(=O)O`, the nuclear beta-catenin stimulation was -0.1% (inactive) in test [1] (at 10 µM) and -1% in [1] (stimulation, at 2 µM). Also, the insulin secretion stimulation in test [2] was 0.3% (inactive). Besides, in test [3], the viability decrease was 11.1% (inactive). In [4], the tube area decrease was -22.3% (inactive). Further, the GLP1 secretion stimulation in test [5] is -2.5% (inactive). The inhibition of viability in test [6] was 4.1% (inactive). The viability decrease (inhibition) is -6.5% (inactive) in test [7] and 1% (inactive) in test [8]. Also, in test [9], the remaining NAD is 10 nM (inactive).

On to `CCNC(=O)/C=C/c1cccc(Br)c1`, for which the nuclear beta-catenin stimulation in test [1] (at 10 µM) is 0.9% (inactive); in test [1] (stimulation, at 2 µM), 0.6%. In addition, the insulin secretion stimulation in test [2] was -2.3% (inactive). The viability decrease in test [3] was -9.75% (inactive). Besides, the tube area decrease in test [4] is -15.1% (inactive). The GLP1 secretion stimulation in test [5] is -0.7% (inactive). In addition, the inhibition of viability in [6] is -8.7% (inactive). Moreover, the viability decrease (inhibition) in test [7] is 38% (inactive); in [8], 15.1% (inactive). For the same compound, in test [9], the remaining NAD was 10 nM (inactive).

Take `Cn1c(=O)c2c(ncn2CC(=O)O)n(C)c1=O`: the nuclear beta-catenin stimulation in test [1] (at 10 µM) is -0.1% (inactive); in test [1] (stimulation, at 2 µM), -1%. In addition, the insulin secretion stimulation in test [2] was 0.95% (inactive). The viability decrease in [3] is 20.3% (inactive). Also, the tube area decrease in test [4] is -15.7% (inactive). Further, the GLP1 secretion stimulation in test [5] was -0.7% (inactive). In addition, in [6], the inhibition of viability is 12.3% (inactive). The figures for the viability decrease (inhibition) in [7] and in test [8] were 0.4% (inactive) and -5.4% (inactive), respectively. The z-score in test [10] (setting [12]) was 0.592 (inactive); in test [10] (setting [13]), 0.00475.

As for `CCCCC(O)c1ccccc1` (stereo not drawn), the nuclear beta-catenin stimulation in [1] (at 10 µM) is -0.9% (inactive); in [1] (stimulation, at 2 µM) it was -0.8%. The insulin secretion stimulation in [2] is -0.1% (inactive). The viability decrease in [3] is -9.5% (inactive). Also, the tube area decrease in test [4] was -9.9% (inactive). The GLP1 secretion stimulation in [5] is -3.9% (inactive). Besides, the inhibition of viability in [6] is 5.3% (inactive). Besides, the values for the viability decrease (inhibition) in [7] and in test [8] were -5.1% (inactive) and -6% (inactive), respectively. Also, the z-score was 0.247 (inactive) in test [10] (setting [12]) and 0.0374 in test [10] (setting [13]). Also, the remaining NAD in [9] is 10 nM (inactive).

Turning to `CCN(CC)C(=O)Nc1ccc(OCC(O)CNC(C)(C)C)c(C(C)=O)c1` (stereo not drawn), the nuclear beta-catenin stimulation in test [1] (at 10 µM) is -1.9% (inactive); in [1] (stimulation, at 2 µM), -0.3%. Also, in [2], the insulin secretion stimulation is 9.4% (inactive). Further, in [3], the viability decrease was 0.3% (inactive). Also, the tube area decrease in [4] was -7.8% (inactive). In addition, the GLP1 secretion stimulation in test [5] was -4.8% (inactive). Also, the inhibition of viability in test [6] is 12% (inactive). Besides, the viability decrease (inhibition) in test [7] is 4.9% (inactive); in [8], -3.6% (inactive). The values for the z-score in [10] (setting [12]) and in test [10] (setting [13]) were 1.68 (inactive) and 0.098, respectively.
